Source: PubChem
A selection: hits, their analogues and other compounds. The true share with any hit is near 1.6%.
HTR5A inv ag: counter-screen for OPRM1-OPRD1 inverse agonists: human HTR5A inverse agonism. HTR5A cell line, luminescence. inhibition, % at 9.3 µM. 0.083% of 340,000 active. P47898. AID 504634; in the data active means inhibition mostly above about 23%, no sharp cut-off; inactive means mostly below about 18%
MOR-DOR inv ag: inverse agonists of human mu-delta opioid receptor heterodimerization; 0.21% of 340,000 active; cell-based MOR-DOR heterodimer luminescence, inverse agonism; AID 504357; inhibition, % at 9.3 µM; P35372+P41143; in the data active means inhibition above about 22%, passing the limit was not always enough
HTR5A ag ctr: activates human HTR5A in OPRM1-OPRD1 agonist counter-screen; P47898; HTR5A agonist assay, luminescence, cell-based; activation, % at 9.3 µM; 0.61% of 340,000 active; AID 504692; in the data active means activation mostly above about 9.5%, no sharp cut-off; inactive means mostly below about 7.6%
OPRM1-OPRD1 ag: agonists of human mu-delta opioid receptor heterodimerization | 0.3% of 340,000 active | cells, OPRM1-OPRD1 heterodimerization, luminescence | activation, % at 9.3 µM; in the data active means activation above about 18%
m5-HT2A agonist: activates the mouse 5-HT2A serotonin receptor. P35363. CHO-K1 mHTR2A beta-arrestin complementation, luminescence; percent of 30 µM serotonin response. activation, % at 7.6 µM. 0.66% of 360,000 active. AID 624169;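 active means activation above a run cutoff, the mean activation of all tested compounds plus 3 SD, cut at about 14% in these data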
Target sequence (P35363 whole entry, looked up): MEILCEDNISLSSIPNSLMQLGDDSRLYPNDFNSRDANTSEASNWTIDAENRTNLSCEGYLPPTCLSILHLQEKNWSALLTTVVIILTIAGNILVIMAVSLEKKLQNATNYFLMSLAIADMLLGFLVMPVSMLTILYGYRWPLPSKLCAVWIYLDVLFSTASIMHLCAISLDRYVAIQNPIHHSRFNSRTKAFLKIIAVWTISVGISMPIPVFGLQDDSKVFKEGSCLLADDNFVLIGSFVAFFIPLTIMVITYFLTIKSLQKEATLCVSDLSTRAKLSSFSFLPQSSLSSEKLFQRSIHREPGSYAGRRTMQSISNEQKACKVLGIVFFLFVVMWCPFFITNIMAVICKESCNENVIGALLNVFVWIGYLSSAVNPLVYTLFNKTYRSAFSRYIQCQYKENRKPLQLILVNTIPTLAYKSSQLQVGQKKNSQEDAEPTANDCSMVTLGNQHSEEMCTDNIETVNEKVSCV
OPRM1 ag: counter-screen for mouse HTR2A agonists: human mu opioid receptor agonists; shares compounds with m5-HT2A agonist; U2OS OPRM1 beta-arrestin PathHunter, luminescence; DMSO 0%, DAMGO 9.3 µM 100%; activation, % at 9.3 µM; 5.3% of 2,300 active; AID 624380;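 active means mean activation above the mean of DMSO-only wells plus 3 SD, cut at about 0.5% in these data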
m5-HT2A ag conf: confirmation of mouse HTR2A serotonin receptor agonists | shares compounds with m5-HT2A agonist | CHO-K1 PathHunter beta-arrestin recruitment, luminescence; DMSO 0%, 30 µM serotonin 100% | activation, % at 7.6 µM | 19% of 2,300 active | AID 624381;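 active means mean activation across triplicates above the hit threshold derived in the original primary screen, cut at about 15% in these data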
Each line names hits and unclear results; the compound was inactive in the other large screens (follow-up assays come after a bar, where shown).

Cc1ccc(Cc2c(C3CCCCC3)nc3c4ccccc4ccn23)cc1	none (no result: HTR5A inv ag, MOR-DOR inv ag, HTR5A ag ctr, OPRM1-OPRD1 ag)
CC(C)N1CCCC(C)(C(=O)Nc2nc3ccccc3[nH]2)C1 (stereo not drawn)	none (no result: HTR5A inv ag, MOR-DOR inv ag, HTR5A ag ctr, OPRM1-OPRD1 ag)
O=C(Nc1ccccc1)c1cc(C2COCCN2C(=O)c2cccs2)on1 (stereo not drawn)	none (no result: HTR5A inv ag, MOR-DOR inv ag, HTR5A ag ctr, OPRM1-OPRD1 ag)
Cc1noc(C)c1CSCC(=O)N(C)CC(=O)Nc1ccccc1Cl	m5-HT2A agonist 14.5 | OPRM1 ag inactive | m5-HT2A ag conf inactive
Clc1ncc(CN2CCN(c3ccccc3)CC2)s1	m5-HT2A agonist 31 | OPRM1 ag inactive | m5-HT2A ag conf 84
Cc1nc2ccc(C(=O)N3c4ccccc4N=C(c4ccc(C(F)(F)F)cc4)C3C(=O)NC(C)(C)C)cc2[nH]1 (stereo not drawn)	none (no result: HTR5A inv ag, MOR-DOR inv ag, HTR5A ag ctr, OPRM1-OPRD1 ag)
Cc1ccc(N2CCN(C(C(=O)Nc3c(C)cccc3C)c3cccc(F)c3)CC2)cc1 (stereo not drawn)	none (no result: HTR5A inv ag, MOR-DOR inv ag, HTR5A ag ctr, OPRM1-OPRD1 ag)
COC(=O)C[C@H]1C=C[C@H](NC(=O)Nc2ccccc2OC)[C@@H](CO)O1	none (no result: HTR5A inv ag, MOR-DOR inv ag, HTR5A ag ctr, OPRM1-OPRD1 ag)
Cc1cccc(C)c1NC(=O)N1CCN(c2nc3ccccc3s2)CC1	m5-HT2A agonist 39 | OPRM1 ag inactive | m5-HT2A ag conf inactive
COc1cc(NC(=O)Nc2nc(C(N)Cc3ccc(C(F)(F)F)cc3)cs2)cc(OC)c1OC (stereo not drawn)	m5-HT2A agonist 42.2 (no result: HTR5A inv ag, MOR-DOR inv ag, HTR5A ag ctr, OPRM1-OPRD1 ag) | OPRM1 ag inactive | m5-HT2A ag conf 28.9
O=C(CSCc1ccccc1)N/N=C/c1ccccc1OCc1ccccc1	none
Cc1cc(=O)c(C(=O)Nc2cccc(C(=O)NC3CC3)c2)nn1-c1ccccc1Cl	m5-HT2A agonist 15 | OPRM1 ag inactive | m5-HT2A ag conf inactive
COc1cccc(OCc2cc(C(=O)NCC3CCCCC3)no2)c1	none
Cc1cc(OC(C)C(=O)NCC2CCCO2)cc(C)c1Cl (stereo not drawn)	HTR5A ag ctr 10.7, m5-HT2A agonist 14.6 | OPRM1 ag inactive | m5-HT2A ag conf inactive
COc1cccc(CN2CCCN(S(=O)(=O)c3ccc(Br)cc3)CC2)c1	m5-HT2A agonist 28.8 | OPRM1 ag inactive | m5-HT2A ag conf inactive
Cc1cc(C)n(-c2ccc(C(=O)N3CCN(S(=O)(=O)c4ccc(OC(F)(F)F)cc4)CC3)cc2)n1	none (no result: HTR5A inv ag, MOR-DOR inv ag, HTR5A ag ctr, OPRM1-OPRD1 ag)
C=CCn1c(SCc2nc3ccccc3[nH]2)nnc1-c1ccccn1	m5-HT2A agonist 18.7 | OPRM1 ag inactive | m5-HT2A ag conf inactive
COc1ccc(NC(=O)Nc2nc(C(N)Cc3ccc(C(F)(F)F)cc3)cs2)cc1 (stereo not drawn)	m5-HT2A agonist 21.4 (no result: HTR5A inv ag, MOR-DOR inv ag, HTR5A ag ctr, OPRM1-OPRD1 ag) | OPRM1 ag 1.5 | m5-HT2A ag conf inactive
CN(Cc1c(C(=O)N/N=C/c2ccccc2O)nnn1-c1nonc1N)C1CCCCC1	none (no result: HTR5A inv ag, MOR-DOR inv ag, HTR5A ag ctr, OPRM1-OPRD1 ag)
CCOc1ccc(NC(=O)N2CCN(c3nc4ccccc4s3)CC2)cc1	m5-HT2A agonist 30 | OPRM1 ag inactive | m5-HT2A ag conf inactive
COc1ccccc1OCCNC(=O)c1ccc(C)o1	m5-HT2A agonist 15 | OPRM1 ag inactive | m5-HT2A ag conf inactive
CC(=O)C(Cc1ccccc1)NC(=O)CN1CCc2ccccc2C1 (stereo not drawn)	none
Cn1cnc([N+](=O)[O-])c1S(=O)(=O)Oc1cccc2ccccc12	none
O=C(O)c1nn(CC(=O)N(C2CCCCC2)C2CCCCC2)c(=O)c2ccccc12	m5-HT2A agonist 33 | OPRM1 ag inactive | m5-HT2A ag conf inactive
O=[N+]([O-])c1cccnc1N1CCN(Cc2ccc3c(c2)OCO3)CC1	m5-HT2A agonist 29.2 | OPRM1 ag inactive | m5-HT2A ag conf 68.2
CC(/C=N\N1CCN(Cc2ccc(C)cc2)CC1)=C\c1ccccc1	none
COc1cccc(CN2CCN(C(=O)c3ccco3)CC2)c1	m5-HT2A agonist 37.3 | OPRM1 ag inactive | m5-HT2A ag conf 108.8
Cc1ccc(C(=O)Nc2nnc([C@H]3C[C@H](O)[C@@H](CO)O3)s2)cc1	none (no result: HTR5A inv ag, MOR-DOR inv ag, HTR5A ag ctr, OPRM1-OPRD1 ag)
CCCc1cc(NCCCN2CCOCC2)n2c(nc3ccccc32)c1C#N	m5-HT2A agonist 32 | OPRM1 ag inactive | m5-HT2A ag conf inactive
CCN1CCN(S(=O)(=O)c2ccc(Cl)c(C(=O)N(CC)Cc3ccccc3)c2)CC1	none
COC(=O)[C@@]12C[C@@H](CC(=O)NCCCCc3ccccc3)C(=O)N(Cc3ccco3)C1=CCC(C)(C)C2	none (no result: HTR5A inv ag, MOR-DOR inv ag, HTR5A ag ctr, OPRM1-OPRD1 ag)
CN1CCN(NC(=O)Nc2ccc(F)cc2)CC1	m5-HT2A agonist 14.5 | OPRM1 ag inactive | m5-HT2A ag conf inactive
CCN(C(=O)Cn1nc(C(=O)O)c2ccccc2c1=O)C1CCCCC1	none
